PubChem BioAssay (NCI)
About 79,000 compounds went through this panel and 15% of them were active in at least one assay; those are over-represented in the sample as a whole. Unmarked numbers belong to inactive results. Calls of active or inactive are those of the source. Rule as the data show it: active = growth inhibition above about 70%; inactive = the rest.

Legend:
[1] = NCI Yeast Anticancer Drug Screen. Data for the rad50 strain (AID 155);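 also: 0% = growth of vehicle-only cultures of the same strain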; details: S. cerevisiae rad50 strain growth inhibition, active compounds read high
Procedure, shortened: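 DNA repair mutant yeast, compound exposure, growth read-out; inhibition is taken relative to vehicle.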

[2] = NCI Yeast Anticancer Drug Screen. Data for the mec2-1 strain (AID 157); details: S. cerevisiae mec2-1 strain, active compounds read high
Procedure, shortened: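 Vehicle-treated cultures served as reference for growth inhibition of compound-exposed mec2-1 yeast.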

[3] = NCI Yeast Anticancer Drug Screen. Data for the sgs1 mgt1 strain (AID 161);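 also: 0% = growth of cultures given vehicle only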; details: S. cerevisiae sgs1 mgt1 strain, active compounds read high
Procedure, shortened: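 Test agents were incubated with a DNA-repair-mutant yeast strain. Growth was then read and compared against vehicle-treated controls.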

[4] = NCI Yeast Anticancer Drug Screen. Data for the cln2 rad14 strain (AID 165);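 also: 0% = growth equal to vehicle treated cultures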; details: S. cerevisiae cln2 rad14 strain, active compounds read high
Procedure, shortened: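 Each compound was tested on cln2 rad14 yeast. Inhibition of growth was calculated against vehicle-exposed controls.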

[5] = NCI Yeast Anticancer Drug Screen. Data for the bub3 strain (AID 167); details: S. cerevisiae bub3 mutant strain, active compounds read high
Procedure, shortened: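 In this screen, a yeast mutant lacking normal mitotic checkpoint function is challenged with compound. Relative growth versus vehicle gives the inhibition value.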

[6] = NCI Yeast Anticancer Drug Screen. Data for the mlh1 rad18 strain (AID 175); details: S. cerevisiae mlh1 rad18 strain growth inhibition, active compounds read high
Procedure, shortened: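 Vehicle-treated cultures served as the reference for growth inhibition in a yeast strain carrying DNA damage repair alterations exposed to each compound.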

[7] = at 5.0 µM (retest, dose inferred, filed as 0.5)
[8] = at 50.0 µM (retest, dose inferred, filed as 5.0)

SMILES | growth inhibition [1, 7] | growth inhibition [1, 8] | growth inhibition ([1]; at 50.0 µM) | growth inhibition [2, 7] | growth inhibition [2, 8] | growth inhibition ([2]; at 50.0 µM) | growth inhibition [3, 7] | growth inhibition [3, 8] | growth inhibition ([3]; at 50.0 µM) | growth inhibition [4, 7] | growth inhibition [4, 8] | growth inhibition ([4]; at 50.0 µM) | growth inhibition [5, 7] | growth inhibition [5, 8] | growth inhibition ([5]; at 50.0 µM) | growth inhibition [6, 7] | growth inhibition [6, 8] | growth inhibition ([6]; at 50.0 µM)
CCCCNCCCNCCCNC(=O)c1csc(-c2csc(CCNC(=O)C(NC(=O)C(C)C(O)C(C)NC(=O)C(NC(=O)c3nc(C(CC(N)=O)NCC(N)C(N)=O)nc(N)c3C)C(OC3OC(CO)C(O)C(O)C3OC3OC(CO)C(O)C(OC(N)=O)C3O)c3cnc[nH]3)C(C)O)n2)n1 (stereo not given) | 97% (active) | 99% (active) | 93% (active) | 98% (active) | 99% (active) | 93.8% (active) | 96% (active) | 98% (active) | 94% (active) | 95% (active) | 94% (active) | 91.9% (active) | 97% (active) | 98% (active) | 93.9% (active) | 98% (active) | 99% (active) | 92.7% (active)
COC(=O)Cc1cn[nH]c1C(=O)OC | -147% | 8% | 9.2% | -51% | -45% | 0.7% | -65% | -48% | 1.7% | -66% | -52% | 29.6% | -68% | -54% | -15.2% | -117% | -94% | 9.75%
COC1/C=C\OC2(C)Oc3c(C)c(O)c4c(O)c(c5[nH]c(-c6ccccc6)nc5c4c3C2=O)NC(=O)/C(C)=C\C=C\C(C)C(O)C(C)C(O)C(C)C(OC(C)=O)C1C (stereo not given) | 29% | 84% (active) | 88.5% (active) | 30% | 94% (active) | 91.1% (active) | 20% | 88% (active) | 91.7% (active) | 44% | 91% (active) | 88.6% (active) | 14% | 89% (active) | 88.6% (active) | 19% | 94% (active) | 90% (active)
CCc1scc(C)[n+]1CC(=O)c1cccc([N+](=O)[O-])c1 | -1% | 15% | -6.25% | -10% | 3% | -2.9% | 11% | 2% | -4.4% | 12% | 18% | 17.6% | 12% | 25% | 8.95% | 19% | 22% | -1.95%
O=C(Nc1cccc(C(F)(F)F)c1)C(Cl)=C(Cl)Cl | 12% | 99% (active) | 98.5% (active) | -1% | 98% (active) | 98.8% (active) | 0% | 98% (active) | 98.5% (active) | -8% | 99% (active) | 97.8% (active) | 0% | 98% (active) | 98.5% (active) | -2% | 99% (active) | 98.7% (active)
Cc1ccnc2ccc3ccccc3c12 | -142% | 22% | -17.9% | -48% | -38% | -1% | -63% | -21% | 20.4% | -62% | -49% | 22.3% | -67% | -18% | 31% | -138% | -55% | 33.3%
CCOC(=O)C1(C#N)C(c2ccccc2)CC(O)(c2ccc([N+](=O)[O-])cc2)C(C(=O)c2ccc([N+](=O)[O-])cc2)C1c1ccccc1 (stereo not given) | -10% | -25% | 15.6% | 5% | -12% | 14.3% | -8% | 0% | -6.4% | -18% | -17% | 31.4% | -13% | 2% | 6% | 1% | -3% | 21.2%
O=[N+]([O-])c1ccc(C2=C[P+](c3ccccc3)(c3ccccc3)C=C(c3ccccc3)O2)cc1 | 29% | 97% (active) | 91% (active) | 21% | 98% (active) | 90.4% (active) | 18% | 99% (active) | 85.2% (active) | 30% | 98% (active) | 86.4% (active) | 45% | 98% (active) | 92.2% (active) | 22% | 97% (active) | 92.2% (active)
Oc1cc(Br)cc2cccnc12 | 99% (active) | 99% (active) | 87.7% (active) | 98% (active) | 99% (active) | 92% (active) | 98% (active) | 99% (active) | 84.3% (active) | 99% (active) | 99% (active) | 89.5% (active) | 99% (active) | 99% (active) | 88.7% (active) | 99% (active) | 99% (active) | 83.8% (active)
CC(N)C1C(C)CC2C3CC=C4CC(O)CCC4(C)C3CCC21C (stereo not given) | 50% | 85% (active) | 4.45% | 35% | 74% (active) | 25.1% | 83% (active) | -19% | 74% (active) | 49% | 86% (active) | 8.3% | 52% | 85% (active) | 84.1% (active) | 57% | 86% (active) | 53.2%
